Experimental data reported in PubChem BioAssay AID624330 (Southern Research Specialized Biocontainment Screening …, 2012).
In all, about 340,000 compounds went through this assay and about 2,100 (0.62%) were called active.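 How the source made its calls: active means first-screen hits whose inhibition reached a set limit at any dose in the follow-up dose series; inconclusive means inhibition above the set first-screen limit but never retested; inactive means the rest.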 The list is a sample of the results. Results with a measured potency or affinity are listed apart.

biological target: Rac GTPase-activating protein 1 (Homo sapiens) (UniProt Q9H0H5); experiment: MgcRacGAP GTPase-activating activity inhibitors, confirmation, biochemical, ADP Hunter fluorescence, primary and confirmatory (AID 624330); settings: MgcRacGAP-stimulated Rac1 GTP hydrolysis, at 30 µM, stronger effect = higher value, GST-tagged Rac1 F28L mutant substrate;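 further: fluorescence reports GDP produced by GAP-driven GTP hydrolysis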
Sequence (Q9H0H5 whole entry, looked up): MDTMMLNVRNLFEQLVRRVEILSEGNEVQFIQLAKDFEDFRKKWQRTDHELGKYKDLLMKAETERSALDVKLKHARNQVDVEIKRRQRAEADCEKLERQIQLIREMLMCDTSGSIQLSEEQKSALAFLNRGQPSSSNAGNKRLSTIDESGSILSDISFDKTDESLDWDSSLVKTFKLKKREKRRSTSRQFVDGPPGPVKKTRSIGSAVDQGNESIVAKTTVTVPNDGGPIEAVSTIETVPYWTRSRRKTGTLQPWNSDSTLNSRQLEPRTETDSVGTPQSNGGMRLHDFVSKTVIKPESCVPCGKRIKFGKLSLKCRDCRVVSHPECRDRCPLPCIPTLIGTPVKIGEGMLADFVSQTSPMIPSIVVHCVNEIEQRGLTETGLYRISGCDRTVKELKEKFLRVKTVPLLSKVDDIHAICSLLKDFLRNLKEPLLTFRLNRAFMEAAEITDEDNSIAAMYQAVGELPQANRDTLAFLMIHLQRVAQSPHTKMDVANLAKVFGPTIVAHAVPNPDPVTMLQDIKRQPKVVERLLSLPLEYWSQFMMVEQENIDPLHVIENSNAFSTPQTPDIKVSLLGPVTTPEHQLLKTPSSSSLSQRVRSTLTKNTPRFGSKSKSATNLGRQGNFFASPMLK

inhibition, inactive:
Cc1cccc(NS(=O)(=O)c2cccc(C(=O)N3CCCCCC3)c2)c1 7.68%
CCOc1ccc(NC(=O)c2cccs2)c([N+](=O)[O-])c1 9.62%
COc1ccc(COC(=O)N/N=C/c2cccs2)cc1 0.62%
Cc1ccc(/C=C2/SC(=S)N(CCCC(=O)Nc3cc([N+](=O)[O-])ccc3O)C2=O)cc1 3.56%
CCN(CC)CCNS(=O)(=O)c1ccc(Cl)cc1 5.79%
Cc1cc2ncn(-c3ncnc4sc(C)c(C)c34)c2cc1C 6.72%
CC1CCN(C(=O)c2nc[nH]c2C(=O)O[C@H](C)c2ccccc2)CC1 9.03%
CC(=O)Nc1ccc(S(=O)(=O)Nc2nc3ccccc3nc2Nc2ccc(O)c(C(=O)O)c2)cc1 9.87%
Oc1ccc(NCc2cccc(OCc3ccccc3)c2)cc1 9.79%
CC(C)CC(=O)Nc1ccc(Nc2ccccc2)cc1 22.4%
CCCC(=O)Nc1ccc(Nc2ccccc2)cc1 22.6%
CC(=O)Nc1ccc(S(=O)(=O)Nc2nc3ccccc3nc2Nc2ccccc2)cc1 4.86%
Oc1ccc(NCc2cccc(OCc3ccc(F)cc3)c2)cc1 3.64%
O=C(Nc1ccccc1)c1ccc(NC(=O)C2CC2)cc1 3.78%
O=C(Nc1ccccc1)C1CCCCC1 -3.44%
O=C(COC(=O)CNC(=O)c1ccccc1F)Nc1ccc2c(c1)OCO2 4.84%
COC(=O)c1cc(Nc2cc(C)c3ccc(O)cc3n2)cc(C(=O)OC)c1 11.8%
COc1nc(-c2ccccc2)nc(C)c1CC(=O)O 9.59%
Cc1ccc(S(=O)(=O)/N=C(/c2ccc(F)cc2)N(C)C)cc1 8.12%
COCCN(Cc1nc(C2(c3ccc(C)cc3)CCCC2)no1)C(C)C -3.53%
CCOc1ccc(N2C(=O)Nc3ccc(Br)cc3C2(O)C(=O)NCCCN(C)C)cc1 (stereo not drawn) 8.07%
COC(=O)C(CC(=O)c1ccc(C)cc1)n1cccn1 (stereo not drawn) 11.3%
CCOC(=O)c1cnc2ccccc2c1Nc1cccc(C(=O)O)c1 -0.21%
CCSc1nnc(NC(=O)[C@H](C)NC(=O)c2ccccc2Cl)s1 9.72%
CCC(=O)Nc1ccc(NC(=S)Nc2ccccc2)cc1 8.45%
CCC(=O)Nc1ccc(C(=O)c2ccccc2)cc1 10.1%
CC(C)C1N=C2c3ccccc3N=C(SCC#N)N2C1=O (stereo not drawn) 10.5%
CC(C)C1N=C2c3ccccc3N=C(SCC(=O)NCCc3ccc(S(N)(=O)=O)cc3)N2C1=O (stereo not drawn) 1.59%
